Records with an inconclusive call do not appear. Calls of active or inactive are those of the source. Unless noted, the call rests on the fitted dose curve.
Assays:
[1] = molecular target: Estrogen receptor (Homo sapiens) (UniProt P03372); test: qHTS assay to identify small molecule agonists of the estrogen receptor alpha (ER-alpha) signaling pathway in the presence of an antagonist (AID 1259383); further: top concentration of the series differs between compounds; nearly all actives have a fitted effect of over 15% in size
Estrogen receptor (Homo sapiens), sequence (P03372 whole entry, looked up): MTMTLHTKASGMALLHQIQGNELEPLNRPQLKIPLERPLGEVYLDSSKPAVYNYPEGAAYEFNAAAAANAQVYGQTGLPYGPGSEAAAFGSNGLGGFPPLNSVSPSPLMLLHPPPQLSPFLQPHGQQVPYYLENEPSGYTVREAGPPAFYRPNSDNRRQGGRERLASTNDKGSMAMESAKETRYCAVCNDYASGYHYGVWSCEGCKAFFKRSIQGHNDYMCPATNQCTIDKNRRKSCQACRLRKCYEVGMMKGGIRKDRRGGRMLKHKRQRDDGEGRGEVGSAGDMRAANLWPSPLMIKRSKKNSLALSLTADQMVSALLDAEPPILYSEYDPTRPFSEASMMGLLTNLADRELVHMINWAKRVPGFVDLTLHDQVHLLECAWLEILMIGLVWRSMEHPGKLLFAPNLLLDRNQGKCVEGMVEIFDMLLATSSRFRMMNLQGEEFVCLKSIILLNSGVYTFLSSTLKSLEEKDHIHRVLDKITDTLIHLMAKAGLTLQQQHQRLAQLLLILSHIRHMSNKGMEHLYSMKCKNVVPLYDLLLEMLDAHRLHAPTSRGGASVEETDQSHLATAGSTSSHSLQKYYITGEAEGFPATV
In short: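 Quantitative HTS confirmation: compounds titrated at 15 concentrations onto estrogen-deprived VM7Luc4E2 cells carrying a four-ERE luciferase construct, with ICI-182,780 present at 10.0nM final. Signal is luminescence after 22hr exposure.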

[2] = qHTS assay to identify small molecule agonists or antagonists of the thyroid stimulating hormone receptor (TSHR) signaling pathway - wild type cell line counter screen (AID 1259384)
In short: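 Wild-type HEK293 cells were plated 18 h at 37 C/5% CO2, pin-dosed with compound plus Ro20-1724 medium, held 30 min at room temperature, then given cAMP-d2 and anti-cAMP-cryptate; fluorescence was read after 1 h. Fifteen concentrations, triplicate.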

[3] = molecular target: Thyrotropin receptor (Homo sapiens) (UniProt P16473); test: qHTS assay to identify small molecule antagonists of the thyroid stimulating hormone receptor (TSHR) signaling pathway (AID 1259385); further: nearly all actives have a fitted effect of over 20% in size
Thyrotropin receptor (Homo sapiens), sequence (P16473 whole entry, looked up): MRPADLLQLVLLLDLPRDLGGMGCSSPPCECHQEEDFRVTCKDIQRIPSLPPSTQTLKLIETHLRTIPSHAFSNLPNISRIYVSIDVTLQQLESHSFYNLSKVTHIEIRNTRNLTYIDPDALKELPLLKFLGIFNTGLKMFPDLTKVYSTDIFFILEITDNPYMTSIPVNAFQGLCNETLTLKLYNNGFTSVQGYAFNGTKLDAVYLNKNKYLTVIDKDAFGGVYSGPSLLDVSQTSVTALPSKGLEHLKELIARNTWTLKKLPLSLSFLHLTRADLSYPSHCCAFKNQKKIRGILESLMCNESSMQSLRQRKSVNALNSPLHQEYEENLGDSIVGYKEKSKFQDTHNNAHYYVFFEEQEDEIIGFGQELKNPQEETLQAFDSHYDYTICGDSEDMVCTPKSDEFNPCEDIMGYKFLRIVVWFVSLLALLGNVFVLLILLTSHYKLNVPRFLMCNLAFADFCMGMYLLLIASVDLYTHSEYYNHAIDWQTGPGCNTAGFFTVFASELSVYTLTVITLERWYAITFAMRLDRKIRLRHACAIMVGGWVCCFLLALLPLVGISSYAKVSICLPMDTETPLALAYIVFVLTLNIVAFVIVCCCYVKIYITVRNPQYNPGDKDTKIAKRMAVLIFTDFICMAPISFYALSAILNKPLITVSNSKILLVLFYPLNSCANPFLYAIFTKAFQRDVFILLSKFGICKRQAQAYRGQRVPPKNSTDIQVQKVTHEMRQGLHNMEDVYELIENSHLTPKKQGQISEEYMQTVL
In short: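 TSHR-HEK293 cells were plated and held 18 h at 37C/5% CO2, then given compound plus Ro20-1724 and stimulated with TSH at 1.5 ng/mL final. After 30 min at room temperature, cAMP was detected with cAMP-d2/anti-cAMP-cryptate (1 h) by fluorescence.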

[4] = qHTS assay to identify small molecule agonists of the estrogen receptor alpha (ER-alpha) signaling pathway in the presence of an antagonist - cell viability counter screen (AID 1259386; active means well fitted curve in the direction sought with a large enough effect in the repeat runs; an effect the other way counts as inactive or inconclusive;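 further: series mostly up to about 92 µM; cells exposed to compounds for 22 h at 37 °C before the viability read; nearly all actives have a fitted effect of over 30% in size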)
In short: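 The test measures whether compounds kill ER-alpha reporter cells (VM7Luc4E2) under antagonist co-treatment (ICI-182,780, 10.0nM). Fluorescence from CellTiter-Fluor is read after a 22hr exposure.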

[5] = molecular target: Progesterone receptor (Homo sapiens) (UniProt P06401); test: qHTS assay to identify small molecule agonists of the progesterone receptor (PR) signaling pathway (AID 1346784); further: nearly all actives have a fitted effect of over 30% in size
Progesterone receptor (Homo sapiens), sequence (P06401 whole entry, looked up): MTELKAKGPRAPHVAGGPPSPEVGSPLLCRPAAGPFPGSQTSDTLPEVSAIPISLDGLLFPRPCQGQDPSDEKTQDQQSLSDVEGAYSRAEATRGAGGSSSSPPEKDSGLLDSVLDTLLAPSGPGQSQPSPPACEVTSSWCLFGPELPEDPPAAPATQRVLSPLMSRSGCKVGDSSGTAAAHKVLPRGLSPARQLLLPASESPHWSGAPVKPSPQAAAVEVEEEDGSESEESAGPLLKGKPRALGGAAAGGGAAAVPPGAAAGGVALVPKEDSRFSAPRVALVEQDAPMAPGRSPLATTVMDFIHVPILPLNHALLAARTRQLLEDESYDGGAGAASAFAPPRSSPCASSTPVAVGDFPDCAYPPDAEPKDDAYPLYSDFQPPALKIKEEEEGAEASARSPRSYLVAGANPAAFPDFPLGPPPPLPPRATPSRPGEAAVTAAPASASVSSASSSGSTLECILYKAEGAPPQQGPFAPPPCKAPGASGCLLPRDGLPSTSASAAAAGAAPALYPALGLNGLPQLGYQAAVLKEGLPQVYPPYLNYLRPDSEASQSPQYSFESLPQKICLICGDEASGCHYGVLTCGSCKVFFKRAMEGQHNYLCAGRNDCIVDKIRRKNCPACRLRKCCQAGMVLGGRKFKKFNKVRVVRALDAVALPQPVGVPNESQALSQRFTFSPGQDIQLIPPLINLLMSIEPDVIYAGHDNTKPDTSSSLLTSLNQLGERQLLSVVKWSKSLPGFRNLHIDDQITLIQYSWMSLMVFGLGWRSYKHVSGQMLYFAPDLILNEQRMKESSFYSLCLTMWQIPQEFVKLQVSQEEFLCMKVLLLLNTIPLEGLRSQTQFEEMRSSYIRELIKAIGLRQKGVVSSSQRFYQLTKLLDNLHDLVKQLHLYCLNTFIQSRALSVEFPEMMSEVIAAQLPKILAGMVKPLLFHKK
In short: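 Using charcoal-stripped serum (2%) to limit endogenous steroids, PR-UAS-bla HEK 293T cells received compounds for 16 hr at 37C after 6 hr plating; beta-lactamase FRET fluorescence was recorded following 2 hr substrate loading at room temperature.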

[6] = molecular target: Progesterone receptor (Homo sapiens) (UniProt P06401); test: qHTS assay to identify small molecule antagonists of the progesterone receptor (PR) signaling pathway (AID 1346795; active means well fitted inhibition curve with a large enough effect in the signal ratio in the repeat runs, not every such curve was filed as active; the % refers to the signal ratio)
In short: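 Inhibition of R5020-induced (1 nM final) beta-lactamase reporter signal in PR-UAS-bla HEK293T cells was scored by FRET fluorescence after overnight (16 hr) compound treatment.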

[7] = qHTS assay to identify small molecule agonists of the progesterone receptor (PR) signaling pathway - cell viability counter screen (AID 1346799); further: nearly all actives have a fitted effect of over 45% in size
In short: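 Cytotoxicity in PR-bla HEK293T cells: 16 h compound, 37C; CellTiter-Glo added post-FRET read; luminescence after 30 min RT.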

[8] = qHTS assay to identify small molecule agonists of the TGF-beta/Smad signaling pathway - cell viability counter screen (AID 1346829; active means well fitted curve in the direction sought with a large enough effect in the repeat runs; an effect the other way counts as inactive or inconclusive; further: top concentration of the series differs between compounds; nearly all actives have a fitted effect of over 45% in size)
In short: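 Same-well cytotoxicity: CellTiter-Glo added after the 2 hr room-temperature beta-lactamase substrate step, luminescence measured 30 min later; cells had 5 hr of compound at 37 C.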

[9] = qHTS assay to identify small molecule antagonists of the progesterone receptor (PR) signaling pathway - cell viability counter screen (AID 1346798; active means well fitted curve in the direction sought with a large enough effect in the repeat runs; an effect the other way counts as inactive or inconclusive; further: series mostly up to about 92 µM; nearly all actives have a fitted effect of over 50% in size)
In short: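 ATP content as viability readout: CellTiter-Glo luminescence, 30 min room temperature, in PR-UAS-bla HEK293T cells after 16 hr compound/R5020 treatment at 37C and 5% CO2.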

[10] = qHTS assay to identify small molecule antagonists of the TGF-beta/Smad signaling pathway - cell viability counter screen (AID 1346824; active means well fitted curve in the direction sought with a large enough effect in the repeat runs; an effect the other way counts as inactive or inconclusive; further: nearly all actives have a fitted effect of over 50% in size)
In short: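 SBE-bla HEK 293T cells were plated overnight at 37 C, then given compounds in DMSO plus TGF-beta1 (added as 0.25 ng/mL solution) for 5 hr. After the bla read, CellTiter-Glo was added to the same wells and luminescence read after 30 min at room temperature.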
On the % scale 0 is the no-effect control and ±100 the full control effect.

C/C(Cl)=C/CCl
inactive: Potency [1] | outcome [2] | outcome [3] | outcome [4] | Potency [5] | Potency [6] | Potency [7] | outcome [8]

CCC(C)SSC(C)CC (stereo unspecified)
inactive: Potency [1] | outcome [2] | outcome [3] | Potency [5] | Potency [6] | outcome [9] | outcome [10] | outcome [8]

O=C(O)/C=C(\CC(=O)O)C(=O)O
inactive: Potency [1] | outcome [2] | outcome [3] | Potency [5] | Potency [6] | Potency [7]

CCCCCCCCCCCCCCBr
inactive: Potency [1] | outcome [2] | outcome [3] | Potency [5] | Potency [6] | outcome [10] | outcome [8]

CC(C)C[P+](C)(CC(C)C)CC(C)C
inactive: Potency [1] | outcome [2] | outcome [3] | outcome [4] | Potency [5] | outcome [9] | Potency [7]

CCCCCCCCCCCCCCCC(=O)OC
inactive: activation [1] -2.08% [at 19 µM] | cAMP activity change [2] -2.44% [at 18.9 µM] | activity change, negative = inhibition [3] 1.93% [at 19 µM] | activity change, negative = cytotoxicity [4] -0.526% [at 19 µM] | activation [5] -3.12% [at 19 µM] | activity change, negative = inhibition [6] 0.526% [at 18.9 µM] | viability change, negative = cytotoxic [10] 1.68% [at 15.8 µM]

COC(=O)c1ccc(C(=O)O)cc1
inactive: Potency [1] | outcome [2] | outcome [3] | outcome [4] | Potency [5] | Potency [7] | outcome [10] | outcome [8]

O=C(CCBr)N1CCN(C(=O)CCBr)CC1
inactive: Potency [1] | outcome [2] | outcome [3] | outcome [4] | Potency [5] | Potency [7] | outcome [10] | outcome [8]

CC(C)=CCC/C(C)=C\C#N
inactive: Potency [1] | outcome [2] | outcome [3] | outcome [4] | Potency [5] | Potency [6] | outcome [8]

COc1cc(S(N)(=O)=O)cc(C(=O)O)c1OC
inactive: Potency [1] | outcome [2] | outcome [3] | outcome [4] | outcome [9] | Potency [7]

CCC(C)(C)C
inactive: Potency [1] | outcome [2] | outcome [3] | Potency [5] | Potency [6] | outcome [9] | Potency [7] | outcome [10] | outcome [8]

C[C@]12C=CC(=O)C=C1[C@@H](F)C[C@@H]1[C@@H]2[C@@H](O)C[C@@]2(C)[C@H]1CC[C@]2(O)C(=O)CO
inactive: Potency [1] | outcome [2] | outcome [3] | outcome [4] | outcome [9] | Potency [7]

N#CC1(N)CCCCC1
inactive: Potency [1] | outcome [2] | outcome [3] | outcome [4] | Potency [5] | Potency [6] | Potency [7] | outcome [8]

CC/C=C\CCOC(=O)c1ccccc1
inactive: Potency [1] | outcome [2] | outcome [3] | outcome [4] | Potency [7] | outcome [10] | outcome [8]

N#Cc1cc(NC(=O)C(=O)O)c(Cl)c(NC(=O)C(=O)O)c1
inactive: Potency [1] | outcome [2] | outcome [3] | Potency [5] | Potency [6] | Potency [7] | outcome [10]

C/C(=N\O)c1ccc(OCC(=O)N2CCCCC2)cc1
inactive: Potency [1] | outcome [2] | outcome [3] | outcome [4] | Potency [5] | Potency [6] | Potency [7] | outcome [10] | outcome [8]

CC(C)C(=O)Nc1cccc(C2CN3CCSC3=N2)c1 (stereo unspecified)
inactive: Potency [1] | outcome [2] | outcome [3] | Potency [5] | Potency [6] | outcome [9] | Potency [7] | outcome [10] | outcome [8]

CN(C)CCCN(C)C
inactive: activation [1] -2.43% [at 8.39 µM] | cAMP activity change [2] 3.11% [at 8.39 µM] | activity change, negative = inhibition [3] 4.29% [at 8.39 µM] | activation [5] -0.0517% [at 8.39 µM] | activity change, negative = inhibition [6] 12.8% [at 8.39 µM] | activity change, negative = cytotoxicity [9] 5.2% [at 8.39 µM] | activity change, negative = cytotoxicity [7] 1.47% [at 8.39 µM] | viability change, negative = cytotoxic [10] -1.68% [at 6.97 µM]

C[C@@H]1CC[C@@]2(OC1)O[C@H]1C[C@H]3[C@@H]4CC[C@H]5C[C@@H](O)CC[C@]5(C)[C@H]4CC(=O)[C@]3(C)[C@H]1[C@@H]2C
inactive: activation [1] 0.597% [at 8.39 µM] | cAMP activity change [2] -0.224% [at 8.39 µM] | activity change, negative = inhibition [3] -0.41% [at 8.39 µM] | activity change, negative = cytotoxicity [4] 0.111% [at 8.39 µM] | activation [5] -0.697% [at 8.39 µM] | activity change, negative = inhibition [6] 17.4% [at 8.39 µM] | activity change, negative = cytotoxicity [7] 3.64% [at 8.39 µM] | activity change, negative = cytotoxicity [8] -1.03% [at 6.97 µM]

c1coc(Cn2cccc2)c1
inactive: Potency [1] | outcome [2] | outcome [3] | outcome [4] | Potency [5] | Potency [6] | Potency [7] | outcome [8]
